High-throughput results as filed in PubChem BioAssay.
Compounds with a hit are over-represented: about 21% of the library has one in this group of screens.
Pf growth 48h – Primary qHTS for delayed death inhibitors of the malarial parasite plastid, 48 hour incubation. AID 504832, 2011. actives 5.9% (n = 310,000). Potency, µM (series often up to 28.7 µM), without a hit: at the highest dose activity change, negative = inhibition, hits mostly inhibitors. P. falciparum luciferase growth in erythrocytes, 48 h; note: potency is the fitted concentration of half-maximal effect; % is set by controls: 0 for no effect and ±100 for the full control effect
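Luciferase-expressing parasites in RBCs, 2% Hct / 0.1% parasitemia final; RPMI 1640 + 0.5% Albumax; 37 C, 5% CO2, one generation; luminescence read-out, lower signal = inhibition.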
Shiga inhibitor – A qHTS for Small Molecule Inhibitors of Shiga Toxin. Vero cells, Shiga toxin protein synthesis inhibition reporter. inhibition, % at 38.7 µM. actives 9.2% (n = 290,000); in the data active = inhibition mostly above about 28%, no sharp cut-off; inactive = mostly below about 43%; note: 0% is about no effect
Cycloheximide cs – Cycloheximide Counterscreen for Small Molecule Inhibitors of Shiga Toxin; cell reporter, cycloheximide protein synthesis inhibition counterscreen; max response, %; actives 12% (n = 300,000); AID 2314, 2010; in the data active = max response mostly above about 13%, no sharp cut-off; inactive = mostly below about 14%; note: read at 38.3 µM for the half of the compounds with a filed dose; 0% is about no effect
SARS PLpro yeast – qHTS of Yeast-based Assay for SARS-CoV PLP | S. cerevisiae expressing SARS-CoV PLpro, growth rescue | Potency, µM (highest dose often 32.9 µM), without a hit: at the highest dose activity, positive = growth rescue, most hits filed as activators | actives 0.19% (n = 330,000) | AID 485353, 2010; calls by dose curve; note: potency is the fitted concentration of half-maximal effect; 0% is about no effect; nearly all actives have a fitted effect of over 55% in size
Pf growth 96h – Primary qHTS for delayed death inhibitors of the malarial parasite plastid, 96 hour incubation | P. falciparum luciferase reporter growth, 96 h | Potency, µM (top dose mostly 28.7 µM), for inactives: at the highest dose activity change, negative = inhibition, usual class: inhibitors | actives 6.9% (n = 320,000); note: potency is the fitted concentration of half-maximal effect; % is set by controls: 0 for no effect and ±100 for the full control effect
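Parasite growth measured via integrated firefly luciferase reporter in P. falciparum. Infected erythrocytes at 2% hematocrit, 0.05% parasitemia final were treated 96 hours at 37 C under 5% CO2, and luminescence was read.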
NS1 function inh – qHTS Assay for Inhibitors of Influenza NS1 Protein Function | Potency, µM (doses to about 46.1 µM), inactives show top-dose activity, positive = more growth | actives 0.4% (n = 270,000) | AID 2326, 2010; calls by dose curve; note: potency is the fitted concentration of half-maximal effect; actives are rising curves; nearly all actives have a fitted effect of over 50% in size
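Recovery from NS1-induced slow growth read by OD600 in budding yeast switched to galactose assay medium (pH 6.0, -URA) at 1:100 dilution. Compound 23 nl per well; the matching strain lacking NS1 serves as control.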
The depositor's hits bear a star; u = inconclusive; x = no result shown; [ ] = another dose, or the depositor's remark. Unless noted, calls come from the whole dose curve; as a rule, active = well fitted inhibition curve with a large enough effect; inconclusive = small, poorly fitted or top-dose-only effect, or another doubt; inactive = no such curve, though single readings can be large or run the other way.

SMILES	Pf growth 48h	Shiga inhibitor	Cycloheximide cs	SARS PLpro yeast	Pf growth 96h	NS1 function inh
CCOC(=O)C1CCCN(C(=O)c2cccc(S(=O)(=O)N(Cc3ccccc3)c3ccccc3OC)c2)C1 (stereo not drawn)	10.4µM*	x	x	-0.7%	u	x
COc1cc2c(cc1OC)CN(C1CC(=O)N(c3c(C)cccc3C)C1=O)CC2 (stereo not drawn)	6.57µM*	19.5	-2.5	-11.5%	u	x
Cc1ccc(S(=O)(=O)NCc2ccc(N3CCN(C(=O)OC(C)(C)C)CC3)cc2)cc1	13.1µM*	2.1	0.6	-0.7%	4.15µM*	-12.8%
CCOC(=O)C(NC(C)=O)C(OC(C)=O)c1cccc(N(CCCl)CCCl)c1 (stereo not drawn)	u	18.6	4.9	17.9%	10.4µM*	6.7%
Cc1ccc(N2CCN(/N=C/c3ccccc3)CC2)cc1	18.7%	3.7	-2.0	-0.2%	24.6%	4.6%
COc1ccccc1/C=C/CN1CCNC(=O)C1CC(=O)NCCc1cnccn1 (stereo not drawn)	0.9%	-5.5	-2.9	0.3%	8.6%	-1.6%
Cc1ccccc1Cn1ccc(NC(=O)c2nc3ncccn3n2)n1	29.0%	18.4	9.3*	3.6%	20.7%	-9.5%
CCOC(=O)Nc1nc(C)c(C(=O)c2ccc(Cl)cc2)s1	34.8%	-7.7	0.8	7.1%	x	-7.5%
CCCCN1C(=O)/C(=C2/Sc3ccccc3N2C)S/C1=N\c1ncn[nH]1	7.38µM*	9.1	15.3	-0.7%	39.8%	16.6%
O=C(Cc1ccc(Cl)cc1)Nc1ccc(CN2CCCCC2)cc1	u	4.6	-2.2	0.9%	11.7µM*	3.0%
Cc1csc(NC(=O)CSc2nccn2Cc2ccco2)n1	23.6%	22.5	5.9	10.7%	30.7%	3.6%
O=C(COC(=O)/C=C/c1ccc(C(F)(F)F)cc1)NCc1ccco1	0.0%	12.6	3.7	2.7%	-4.0%	-28.8%
COc1ccc(NC(=O)CSc2nnc(Cc3cccn3C)n2-c2ccc(F)cc2)cc1	u	-14.1	-3.0	-1.3%	u	-8.4%
CC1(C)C(=O)Nc2ccccc2N1C(=O)CSc1nc(-c2ccccc2)cs1	10.0%	29.4	16.3*	7.8%	-14.3%	3.9%
CC(CNC(=O)Cn1ccc2cc(S(=O)(=O)N3CCCC3)ccc21)c1ccccc1 (stereo not drawn)	u	8.5	14.4	0.8%	u	1.2%
CN(Cc1ccccn1)C(=O)C1CCC(=O)N(Cc2cccc(C(F)(F)F)c2)C1 (stereo not drawn)	-0.6%	-3.6	-2.8	-3.4%	u	-1.2%
CS(=O)(=O)N(CC(=O)N1CCCCC1)c1sc2c(c1C#N)CCCC2	-23.0%	15.7	1.2	11.8%	-29.5%	-11.2%
O=C(NC1CCCCCC1)c1ccc(OCC2CCCO2)cc1 (stereo not drawn)	50.9%	59.4*	23.6*	0.7%	89.1%	-3.5%
Clc1cccc(OCc2nc(-c3ccncc3)n[nH]2)c1	-1.1%	6.6	5.0	x	36.4%	-30.3%
Cc1cc(C(=O)Nc2ccc3c(c2)CCC3)c2ccccc2n1	u	28.7	20.0	-0.2%	-7.3%	x
O=C(Nc1ccccc1)O/N=C/c1ccc(F)cc1	137.8%	53.6*	26.6*	-9.1%	33.8%	-45.4%
CC1CC(OC(=O)c2ccccc2O)CC(C)(C)C1 (stereo not drawn)	-6.5%	x	x	x	-2.9%	x
CCCCOc1ccc(-c2ncc([N+](=O)[O-])cn2)cc1	144.0%	17.5	-2.1	1.1%	80.6%	6.8%
O=C(/C=C/c1ccccn1)c1ccc(Br)cc1O	u	28.4	12.2	-12.1%	u	-40.1%
COc1ccc2[nH]c(=O)c(CN(Cc3cccs3)Cc3nnnn3Cc3ccccc3)cc2c1	u	-7.1	-3.9	2.2%	x	3.1%
SMILES	Pf growth 48h	Shiga inhibitor	Cycloheximide cs	SARS PLpro yeast	Pf growth 96h	NS1 function inh
Cn1c(SCC(=O)N2c3ccccc3CCc3ccccc32)nnc1-c1cc2ccccc2cc1O	1.85µM*	-4.6	-1.9	7.3%	-91.7%	u
COc1ccc(S(=O)(=O)N2CCC(C(=O)NCCCn3ccnc3)CC2)cc1C	-5.3%	-3.0	-3.0	-1.8%	-7.7%	14.8%
COC(=O)c1cnc(NNS(=O)(=O)c2ccc(C(F)(F)F)cc2)nc1C(F)(F)F	35.5%	3.3	-1.0	0.6%	12.7%	0.9%
Cc1nc2nc(SCC(=O)NCCCN3CCOCC3)nn2c(C)c1Cc1ccccc1	u	-11.1	0.9	-1.6%	3.29µM*	x
Cc1ccc(CNC(=O)CN2C(=O)NC(C)(c3ccccc3Cl)C2=O)cc1 (stereo not drawn)	u	-11.3	-1.3	-2.3%	u	3.0%
CNC(=O)c1c(NC(=O)c2ccc(S(=O)(=O)N(C)c3ccccc3)cc2)sc2c1CCN(C(C)C)C2	0.586µM*	-9.1	-3.7	9.1%	u	u
CC(C)CCn1c(Oc2ccccc2Cl)nc2c1c(=O)n(C)c(=O)n2C	u	13.5	-5.8	-5.6%	u	-5.8%
CCC(CC)N1CCN(C(=O)c2cccc(Cl)c2)CC1	16.0%	-2.2	0.9	-6.6%	13.1µM*	-3.7%
CCC(=O)Nc1ccc(Nc2ccccc2)cc1	u	33.6*	15.7*	-3.1%	-18.4%	-12.6%
O=C1CN(C(=O)/C=C/c2ccc(Cl)cc2Cl)CCN1	341.8%	58.8*	33.9*	2.0%	68.5%	x
CC(C)Cn1c(-c2ccncc2)n[nH]c1=S	2.5%	-11.6	-2.7	-1.3%	3.7µM*	4.0%
c1ccc(CN=C2NN=C(c3ccccc3)CS2)cc1	u	62.4	55.0*	1.8%	167.2%	x
COc1cc(/C=C(\CCC(=O)O)c2nc3ccccc3s2)ccc1OCC(=O)Nc1c(Cl)cccc1Cl	x	x	x	0.6%	x	x
Cc1ccc(NC(=S)N(C)C(c2ccccc2)c2ccccc2)cc1C	x	19.6	0.7	-2.5%	u	-7.7%
COc1ccc(S(=O)(=O)N2CCOC2CNC(=O)C(=O)NCCN2CCOCC2)cc1 (stereo not drawn)	79.8%	21.2	-2.6	1.6%	17.9%	10.7%
COC(=O)CCC(=O)OC1(C)C(=O)C=C2C=C(C3CC3)N(Cc3ccc(OC)cc3)C=C2C1=O (stereo not drawn)	u	-6.5	-3.3	1.8%	u	9.0%
O=C(O)/C=C/C(=O)Nc1ccc(C2(c3ccc(NC(=O)/C=C/C(=O)O)cc3)c3ccccc3-c3ccccc32)cc1	u	-3.5	-0.4	-3.3%	28.2%	24.2%
C/C(=N/NS(=O)(=O)c1ccc(C)cc1)P(=O)(O)O	x	x	x	x	x	-11.4%
NCC(c1ccccc1Cl)c1c[nH]c2ccccc12 (stereo not drawn)	9.28µM*	-12.6	-0.6	4.0%	u	24.2%
O=C1c2ccncc2C(=O)N1CO	-6.7%	-10.7	-2.6	-0.9%	10.4µM*	3.9%
COc1cccc(CN2CCNC(=O)C2CC(=O)NCc2cc(C(C)C)no2)c1 (stereo not drawn)	-7.6%	-15.3	-0.6	-0.6%	32.6%	0.5%
CC(=O)Oc1c(C)cc(O)c2ccccc12	u	3.8	11.7	-4.5%	u	-51.6%
COc1cccc(C(=O)NCC(=O)N2CCC3(CC2)NCCc2[nH]cnc23)c1	20.7%	-4.0	-1.3	-2.0%	42.3%	-5.6%
Cc1nn(C)cc1CNC(=O)C1(C)CC1(Cl)Cl (stereo not drawn)	-6.8%	8.8	-2.4	13.8%	21.3%	3.9%
O=C(Nc1cccc(Cl)c1)c1ccccc1	24.0%	x	x	-3.6%	85.2%	x
Nc1nnc(CC(=O)N/N=C/c2cccc(OCCOc3ccccc3)c2)s1	153.8%	68.7*	40.5*	-2.0%	164.6%	11.4%
